Where a name gives a salt, the structure may show the parent alone.
What follows are molecules tested on Saccharomyces cerevisiae BY4741 SeMeCo community (assay: z-score of subpopulation abundance vs DMSO median, subpopulation auxotrophic for HLUM; higher = larger share of this subpopulation than in DMSO controls). Conditions: 10 µM; 24 h; SM minimal medium; subpopulation (auxotrophy): HLUM.
Description: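 Fluorescent four-plasmid SeMeCo (self-establishing metabolically cooperating S. cerevisiae BY4741 community; plasmids pH-mRuby2, pL-mWasabi, pU-eCFP, pM-TagRFP657) was grown 24 h in minimal SM medium with each Selleck FDA-approved drug at 10 µM in 384-well plates. Cells were fixed and imaged by high-content confocal microscopy. For each auxotrophic subpopulation (and the prototroph), a z-score gives the deviation from the DMSO vehicle-control population median.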

| Structure (SMILES) | z-score of subpopulation abundance |
| --- | --- |
| CCC1=C[C@H]2CN3CCc4c([nH]c5ccccc45)[C@](C(=O)OC)(C2)[C@H]13 [Catharanthine] | -0.22 |
| O=[N+]([O-])C(Br)(CO)CO [Bronopol] | 0.53 |
| CN1[C@@H]2C[C@@H](OC(=O)[C@H](CO)c3ccccc3)C[C@H]1[C@@H]1O[C@@H]12 [Scopolamine HBr] | -0.88 |
| C[C@H]1O[C@H](O[C@H]2[C@H](O)[C@@H](O)[C@@H](O)[C@H](O)[C@@H]2O)[C@@H](N)C[C@@H]1NC(=N)C(=O)O [Kasugamycin hydrochloride] | -0.04 |
| C[N+]1(C)[C@@H]2C[C@@H](OC(=O)[C@H](CO)c3ccccc3)C[C@H]1[C@@H]1O[C@@H]12 [Methscopolamine] | 0.24 |
| Oc1cccc2cccnc12 [8-Hydroxyquinoline] | 0.11 |
| CC[C@H]1[C@@H]2C[C@H]3[C@@H]4N(C)c5ccccc5[C@]45C[C@@H]([C@@H]2[C@H]5O)N3[C@@H]1O [Ajmaline] | -0.76 |
| C[N+](C)(C)CCCCCCCCCC[N+](C)(C)C [Decamethonium Bromide] | -0.4 |
| O=c1cccc2n1C[C@@H]1CNC[C@H]2C1 [Cytisine] | -0.32 |
| CC[N+](C)(CC)CCOC(=O)C(O)(c1ccccc1)c1ccccc1 [Methylbenactyzine Bromide] | -1.18 |
| C=C[C@H]1CN2CC[C@H]1C[C@H]2[C@H](O)c1ccnc2ccccc12 [Cinchonidine] | 0.1 |
| C[C@@H]1CC[C@H]2[C@@H](C)C(=O)O[C@@H]3O[C@@]4(C)CC[C@@H]1[C@]32OO4 [Artemisinin] | -0.59 |
| CCCCCCCCCCCCCCCC[n+]1ccccc1 [Cetylpyridinium Chloride] | 49.4 |
| CN(C)[C@@H]1C(=O)C(C(N)=O)=C(O)[C@@]2(O)C(=O)C3=C(O)c4c(O)cccc4[C@@](C)(O)[C@H]3[C@H](O)[C@@H]12 [Oxytetracycline Dihydrate] | -0.3 |
| Cc1cc(O)ccc1Cl [Chlorocresol] | -0.16 |
| CC(=O)O[C@H]1C[C@@H]2CC[C@@H]3[C@H](CC[C@@]4(C)[C@H]3C[C@H]([N+]3(C)CCCCC3)[C@@H]4OC(C)=O)[C@@]2(C)C[C@@H]1[N+]1(C)CCCCC1 [Pancuronium dibromide] | -0.93 |
| COc1ccc(C(CN(C)C)C2(O)CCCCC2)cc1 (stereo not given) [Venlafaxine] | -0.12 |
| Cc1cc(C(C#N)c2ccc(Cl)cc2)c(Cl)cc1NC(=O)c1cc(I)cc(I)c1O (stereo not given) [Closantel] | 0.27 |
| CC(=O)OCC1=C(C(=O)O)N2C(=O)C(N)C2SC1 (stereo not given) [7-Aminocephalosporanic acid] | -0.76 |
| NCCc1c[nH]c2ccc(O)cc12 [Serotonin HCl] | 0.3 |

| Structure (SMILES) | z-score of subpopulation abundance |
| --- | --- |
| C=CC[C@]1(O)CC[C@H]2[C@@H]3CCC4=CC(=O)CCC4=C3C=C[C@@]21C [Altrenogest] | -0.9 |
| CN1[C@@H]2CC[C@H]1C[C@@H](OC(=O)C(CO)c1ccccc1)C2 (stereo not given in full) [Atropine sulfate monohydrate] | -0.85 |
| O=c1[nH]c2ccccc2n1CCCN1CCC(n2c(=O)[nH]c3cc(Cl)ccc32)CC1 [Domperidone] | 0.88 |
| CN[C@@H]1[C@@H](O)[C@@H](O[C@@H]2[C@@H](O)[C@H](O[C@H]3O[C@H]([C@@H](C)O)[C@@H](O)[C@H](O)[C@H]3N)[C@@H](N)C[C@H]2N)OC[C@]1(C)O [Geneticin (G418 Sulfate)] | -0.56 |
| NCC(O)c1ccc(O)cc1 (racemic) [(+,-)-Octopamine HCl] | -0.38 |
| CC(NC(C)(C)C)C(=O)c1cccc(Cl)c1 (stereo not given) [Amfebutamone (Bupropion) HCl] | 0.09 |
| C[C@@H]1O[C@@H](O[C@H]2C[C@@H](O)[C@]3(CO)[C@H]4[C@H](O)C[C@]5(C)[C@@H](C6=CC(=O)OC6)CC[C@]5(O)[C@@H]4CC[C@]3(O)C2)[C@H](O)[C@H](O)[C@H]1O [Ouabain] | -0.91 |
| C=C(C)[C@H]1Cc2c(ccc3c2O[C@@H]2COc4cc(OC)c(OC)cc4[C@@H]2C3=O)O1 [Rotenone (Barbasco)] | 0.56 |
| CCN1CC2(OC(=O)c3ccccc3NC(C)=O)CCC(OC)C34C1C(CC23)C1(O)CC(OC)C2CC4C1(O)C2OC (stereo not given) [Lappaconitine] | -0.44 |
| CCCN1C[C@H](CSC)C[C@@H]2c3cccc4[nH]cc(c34)C[C@H]21 [Pergolide Mesylate] | -0.1 |
| COc1cc2c(cc1OC)C1CC(=O)C(CC(C)C)CN1CC2 (stereo not given) [Tetrabenazine (Xenazine)] | 2.34 |
| N[C@@H]1C[C@H]1c1ccccc1 [Tranylcypromine (2-PCPA) HCl] | 0.28 |
| O=C(O[C@H]1C[N+]2(CCCOc3ccccc3)CCC1CC2)C(O)(c1cccs1)c1cccs1 [Aclidinium Bromide] | -0.18 |
| CCOC(=O)Nc1ccc(NCc2ccc(F)cc2)cc1N [Retigabine] | -0.4 |
| CN(C)[C@@H]1C(=O)C(C(N)=O)=C(O)[C@@]2(O)C(=O)C3=C(O)c4c(O)cccc4[C@@](C)(O)[C@H]3C[C@@H]12 [Tetracycline HCl] | -0.58 |
| CN(C)C(=O)Oc1cccc([N+](C)(C)C)c1 [Neostigmine Bromide] | -0.18 |
| CC(C)=CCOc1c2occc2cc2ccc(=O)oc12 [Imperatorin] | 0.23 |
| CC1(C)SC2C(N)C(=O)N2C1C(=O)O (stereo not given) [6-Aminopenicillanic acid] | -0.72 |
| CC[C@@]1(O)C(=O)OCc2c1cc1n(c2=O)Cc2cc3ccccc3nc2-1 [Camptothecin] | -0.44 |
| CN1[C@@H]2C[C@@H](OC(=O)[C@H](CO)c3ccccc3)C[C@H]1[C@@H]1O[C@@H]12 [Scopolamine HBr trihydrate] | -0.22 |
